Assay results taken from PubChem BioAssay (EPA / NIEHS).
Records with an inconclusive call do not appear. Active and inactive are the calls of the source. Rule for the calls, unless noted: active = hit-call score of the fitted dose curve at least 0.9, where 1 is the maximum; inactive = score below 0.9.

Tests used:
[1] = CCTE_Shafer_MEA_dev_firing_rate_mean: CCTE's Neural Network Formation Assay for Mean Firing Rate, Shafer Lab (AID 2284031);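 note: curve fitted for loss of firing so AC50 reflects decreased mean firing rate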
How it was run: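 Steps: seed rat cortical cells (1.5 x 10^5/well) with laminin on PEI-coated MEA; dose day 0; record DIV 5/7/9/12, full media and compound exchange after DIV 5 and 9 recordings; compute well-mean firing rate AUC.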

[2] = CCTE_Shafer_MEA_dev_per_burst_spike_percent: CCTE's Neural Network Formation Assay for Percent of Spikes in a Burst, Shafer Lab (AID 2284032);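 note: fitted as a decrease in burst spike percentage below DMSO baseline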
How it was run: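 Value is trapezoidal AUC over recordings on days 5, 7, 9 and 12 of the well-mean fraction of spikes falling in single-electrode bursts; rat cortical cultures exposed continuously from plating, treatment renewed DIV 5 and 9, fitted downward against DMSO.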

[3] = CCTE_Shafer_MEA_dev_active_electrodes_number: CCTE's Neural Network Formation Assay for Number of Active Electrodes, Shafer Lab (AID 2284040; active = hit-call score of the fitted dose curve at least 0.9, where 1 is the maximum;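 note: potency for loss of active electrodes versus DMSO so lower counts are hits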)
How it was run: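 Counts electrodes per well firing at least 5 spikes/min, recorded on days 5, 7, 9 and 12 in rat cortical cultures dosed continuously from plating (treatment refreshed DIV 5, 9). Value is the area under the curve over recordings, fitted downward relative to DMSO.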

[4] = CCTE_Shafer_MEA_dev_burst_rate: CCTE's Neural Network Formation Assay for Burst Rate, Shafer Lab (AID 2284042);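 note: potency for loss of burst rate below DMSO control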
How it was run: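 Cells plated, treated day 0; recorded DIV 5, 7, 9, 12; fed and re-treated DIV 5, 9. Endpoint: bursts per recording time, active-electrode well mean, trapezoidal AUC, fitted in decreasing direction against DMSO baseline.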

[5] = CCTE_Shafer_MEA_dev_bursting_electrodes_number: CCTE's Neural Network Formation Assay for Number of Bursting Electrodes, Shafer Lab (AID 2284043; active = hit-call score of the fitted dose curve at least 0.9, where 1 is the maximum;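 note: potency is for loss of bursting electrodes relative to DMSO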)
How it was run: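 Number of electrodes reaching ≥1 burst every 2 min was recorded at DIV 5, 7, 9 and 12 and collapsed as trapezoidal area under the curve. Cultures were rat cortical neurons on MEA plates, dosed continuously from plating with medium and treatment refreshed on DIV 5 and 9.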

[6] = CCTE_Shafer_MEA_dev_per_burst_interspike_interval: CCTE's Neural Network Formation Assay for Burst Interspike Interval, Shafer Lab (AID 2284044);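 note: potency for a decrease of within-burst interspike interval below DMSO level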
How it was run: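 Readout is the average time between spikes inside single-electrode bursts, taken as a well mean across bursting electrodes. Cortical neurons from rat developed networks on MEA plates under continuous 12-day exposure; recordings on days 5, 7, 9 and 12 were integrated by trapezoidal AUC.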

[7] = CCTE_Shafer_MEA_dev_burst_duration_mean: CCTE's Neural Network Formation Assay for Mean Burst Duration, Shafer Lab (AID 2284045);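 note: curve fitted for loss meaning shorter burst duration than DMSO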
How it was run: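 Mean single-electrode burst duration (first to last spike), averaged over bursting electrodes per well, then integrated as area-under-curve across recordings at days 5, 7, 9 and 12. Rat cortical cultures on MEAs, compound present from plating, refreshed at feeds.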

[8] = CCTE_Shafer_MEA_dev_interburst_interval_mean: CCTE's Neural Network Formation Assay for Mean Interburst Interval, Shafer Lab (AID 2284046);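 note: well-mean interburst interval of bursting electrodes as AUC over four recording days; curve fitted for decrease in interburst interval relative to DMSO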
How it was run: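 Developing rat cortical networks on 48-well MEAs receive compound from the day of plating. Burst intervals from each active electrode are averaged per well, and AUC over the recording days is fitted in the negative direction against DMSO.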

[9] = CCTE_Shafer_MEA_dev_network_spike_number: CCTE's Neural Network Formation Assay for Number of Network Spikes, Shafer Lab (AID 2284048);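 note: fit as a loss of signal meaning fewer network spikes than DMSO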
How it was run: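 Number of network spikes (coordinated firing across electrodes) recorded on days 5, 7, 9 and 12 and summarised as area under the curve. Rat cortical cultures on MEA, continuous compound exposure with full medium/treatment exchange at DIV 5 and 9.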

[10] = CCTE_Shafer_MEA_dev_network_spike_peak: CCTE's Neural Network Formation Assay for Mean Number of Electrodes in Network Spike, Shafer Lab (AID 2284049);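 note: fitted for loss of signal meaning fewer electrodes in network spikes than DMSO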
How it was run: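 Rat cortical primary culture, 1.5 x 10^5 cells/well, 48-well MEA (16 electrodes/well). Dosing day 0 through DIV 12, full media/compound exchange DIV 5, 9. AxIS adaptive spike detection; AUC over days 5/7/9/12; loss-of-signal vs DMSO.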

[11] = CCTE_Shafer_MEA_dev_spike_duration_mean: CCTE's Neural Network Formation Assay for Mean Spike Duration, Shafer Lab (AID 2284051);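 note: mean network spike duration pooled as area under curve over DIV 5 to 12 recordings; potency for a decrease in mean network spike duration versus DMSO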
How it was run: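 Readout is the average length of network spikes, clustered firing across electrodes, summed over DIV 5, 7, 9 and 12 as area under the curve. Neurons from rat cortex developed networks on MEA plates under continuous 12-day exposure.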

[12] = CCTE_Shafer_MEA_dev_network_spike_duration_std: CCTE's Neural Network Formation Assay for Standard Deviation of Network Spike Duration, Shafer Lab (AID 2284052);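 note: hits are decreases in network spike duration SD versus DMSO vehicle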
How it was run: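 Read-out is the trapezoidal area-under-the-curve across recordings made on days 5, 7, 9 and 12, fitted in the negative direction against DMSO baseline. Neurons were primary rat cortical cells treated from day 0, with treatment renewed at each feed.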

[13] = CCTE_Shafer_MEA_dev_per_network_spike_spike_number_mean: CCTE's Neural Network Formation Assay for Mean Number of Spikes in a Network Spike, Shafer Lab (AID 2284053);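 note: fitted as decrease in spikes per network spike relative to DMSO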
How it was run: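 Continuous twelve-day exposure of developing rat cortical networks grown over 16 microelectrodes per well; spontaneous firing is captured at four time points, and the per-network-spike spike number is integrated over development by trapezoidal AUC.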

[14] = CCTE_Shafer_MEA_dev_per_network_spike_spike_percent: CCTE's Neural Network Formation Assay for Percent of Spikes in a Network Spike, Shafer Lab (AID 2284054)
How it was run: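 Metric: fraction of spikes falling in a 0.05 s window at network-spike peaks. Recordings were made on days 5, 7, 9 and 12 and collapsed by trapezoidal AUC. Cultures were rat cortical neurons on MEA plates, dosed continuously from plating, re-dosed at media changes.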

[15] = CCTE_Shafer_MEA_dev_LDH: CCTE's Lactate Dehydrogenase Assay for Cytotoxicity in the Neural Network Formation Assay, Shafer Lab (AID 2284068; active = hit-call score of the fitted dose curve at least 0.9, where 1 is the maximum;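 note: exposure for twelve days from plating with re-dosing on DIV 5 and 9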)
How it was run: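 Cytotoxicity companion to network-formation recordings: rat cortical neurons received compound over 12 days of development, re-dosed at DIV 5 and 9 feeds. Viability was inferred from LDH enzyme activity relative to DMSO.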

[16] = CCTE_Shafer_MEA_dev_AB: CCTE's Alamar Blue Assay for Cytotoxicity in the Neural Network Formation Assay, Shafer Lab (AID 2284083; active = hit-call score of the fitted dose curve at least 0.9, where 1 is the maximum;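 note: resazurin reduction fluorescence as viability of cultured neurons; twelve days of exposure from plating with re-dosing on DIV 5 and 9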)
How it was run: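 Fluorescent resazurin reduction serves as the viability read-out, with DMSO as negative control and baseline. Cells were primary rat cortical neurons grown on MEA plates and dosed from day 0 to day 12, treatment renewed on DIV 5 and 9.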

[17] = CCTE_Shafer_MEA_dev_mutual_information_norm: CCTE's Neural Network Formation Assay for Mutual Information Normalization, Shafer Lab (AID 2284091);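 note: mutual information between electrodes summarised as area under curve across four recording days; potency is for a decrease in mutual information relative to DMSO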
How it was run: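 Shared information across electrodes, tracked on days 5, 7, 9 and 12 of network development and collapsed as trapezoidal area under the curve. Rat cortical cultures were treated continuously from plating, with treatment renewed at feeds on DIV 5 and 9; DMSO baseline, negative-direction fit.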

[18] = CCTE_Shafer_MEA_dev_correlation_coefficient_mean: CCTE's Neural Network Formation Assay for Mean Correlation Coefficient, Shafer Lab (AID 2284093);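 note: well mean pairwise spike train correlation integrated as AUC over recording days 5 to 12; potency fitted for loss of correlation relative to DMSO vehicle wells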
How it was run: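 Read-out: well-mean correlation coefficient of spike trains between electrode pairs, collapsed over four recording days as trapezoidal area-under-the-curve. Developing rat cortical neuron networks grown on MEAs received test chemical continuously from plating.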

[19] = IUF_NPC1b_proliferation_BrdU_72hr: Leibniz Research Institute for Environmental Medicine (IUF) 72-hour Neural Progenitor Cell Bromodeoxyuridine (BrdU) Proliferation Assay (NPC1b) (AID 2284207)
How it was run: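 Human fetal cortex-derived (GW 16-19) neural progenitor spheres, 0.25-0.35 mm, one per well in EGF/FGF proliferation medium, exposed to compound for 72 h at 37C, pH 7.2-7.6. BrdU incorporation over the final 16 h read by luminescence ELISA, relative to DMSO.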

[20] = CCTE_Mundy_HCI_Cortical_Synap_Neur_Matur_NeuriteSpotCountPerNeuriteLength: CCTE's Synaptogenesis and Neurite Maturation Assay in rat cortical cells for Neurite Spot Count per Neurite Length, Mundy Lab (AID 2284210)
How it was run: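 Synaptophysin spots per unit neurite length, measured by automated imaging of MAP2/synaptophysin/Hoechst-stained neurons. Cultures from rat cortex received chemical at DIV 7 with media change through DIV 12; glial growth arrested by AraC at DIV 5; DMSO baseline.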

[21] = CCTE_Mundy_HCI_Cortical_Synap_Neur_Matur_BPCount: CCTE's Synaptogenesis and Neurite Maturation Assay in rat cortical cells for Branch Point Count, Mundy Lab (AID 2284211)
How it was run: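 HCI read-out of branch points from MAP2/synaptophysin/Hoechst immunofluorescence; rat cortical cultures, AraC DIV 5, dosing DIV 7, fixed DIV 12; fit in positive direction vs DMSO baseline.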

[22] = CCTE_Mundy_HCI_Cortical_NOG_NeuriteCount: CCTE's Neurite Outgrowth Assay in rat cortical cells for Neurite Count, Mundy Lab (AID 2284212);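 note: cells fixed about two days after chemical exposure began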
How it was run: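 Rat cortical primary cells; compound added 2 h post-plating, 1/10 dilution of working solution. Anti-betaIII-tubulin/AF488 ICC; ArrayScan neurite count vs DMSO.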

[23] = CCTE_Mundy_HCI_Cortical_NOG_NeuriteLength: CCTE's Neurite Outgrowth Assay in rat cortical cells for Neurite Length, Mundy Lab (AID 2284213)
How it was run: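 First, rat primary cortical cells were plated and, 2 h later, given test chemical as a 1/10 dilution. Finally, βIII-tubulin immunostaining enabled automated imaging of neurite length.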

Measured: AC50

CCOP(=O)(OCC)OC(Cl)C(Cl)(Cl)Cl (stereo not drawn)
inactive: [19] | [22] | [23]
active: [1] 1640 nM | [2] 1320 nM | [3] 2520 nM | [4] 945 nM | [5] 1100 nM | [6] 3480 nM | [7] 1220 nM | [8] 3570 nM | [9] 833 nM | [10] 2290 nM | [11] 1390 nM | [12] 602 nM | [13] 1920 nM | [14] 2250 nM | [15] 825 nM | [16] 2240 nM | [17] 797 nM | [18] 1130 nM | [20] 49600 nM | [21] 79500 nM
